Common to all, as to experiment: DAPPL (digital affinity profiling via proximity ligation, sequencing); 10 mM Tris-HCl pH 7.5, 50 mM NaCl, 1 mM DTT, 4% glycerol, room temperature, 30 min; GST-TFs on glutathione beads, 16-mer random dsDNA library, 0.1% formaldehyde crosslink after washing; high values mean tight binding
The target of one assay is T1, FEV (Homo sapiens, UniProt Q99581 1-238).
T1 sequence: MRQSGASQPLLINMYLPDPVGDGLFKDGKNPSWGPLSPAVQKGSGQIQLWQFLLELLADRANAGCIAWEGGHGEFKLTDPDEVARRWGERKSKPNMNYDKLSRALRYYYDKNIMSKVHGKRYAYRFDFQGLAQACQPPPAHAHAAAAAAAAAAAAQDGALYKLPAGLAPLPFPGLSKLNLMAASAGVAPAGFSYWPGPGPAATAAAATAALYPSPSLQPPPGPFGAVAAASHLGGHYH
The note with it: protein: recombinant; tags: N-terminal GST; dsDNA, one strand shown. An outline of the steps:
(§1)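 Binding signal is given per hexamer as its read frequency for a factor divided by its frequency in the tag-only sample. GST-fused human transcription factors were expressed in yeast, captured on glutathione beads, barcoded with DNA and pooled with that sample, then incubated with 200 nmole of a 16-mer random double-stranded DNA library in Tris/NaCl/DTT/glycerol buffer for 30 min at room temperature. The pools were then washed, crosslinked, proximity-ligated, amplified by PCR and sequenced on an Illumina NextSeq500.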

The next assay addresses ETV5 (Homo sapiens, UniProt P41161 1-510). The note with it: protein: recombinant; tags: N-terminal GST; dsDNA, one strand shown. Put shortly: as §1
The target in a further assay is HSF1 (Homo sapiens, UniProt Q00613 1-529). The note with it: protein: recombinant; tags: N-terminal GST; chain copies: 3; dsDNA, one strand shown. An outline of the steps:
as §1

In another assay the target is T2, SPIC (Homo sapiens, UniProt Q8N5J4 1-248).
T2 sequence: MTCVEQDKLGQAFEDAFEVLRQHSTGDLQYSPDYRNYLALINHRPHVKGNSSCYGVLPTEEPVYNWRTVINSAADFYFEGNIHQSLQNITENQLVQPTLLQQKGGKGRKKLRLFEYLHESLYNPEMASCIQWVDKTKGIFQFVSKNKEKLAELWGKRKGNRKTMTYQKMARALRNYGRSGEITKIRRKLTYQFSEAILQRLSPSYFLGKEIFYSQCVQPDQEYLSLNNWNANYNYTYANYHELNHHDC
The note with it: protein: recombinant; tags: N-terminal GST; dsDNA, one strand shown. An outline of the steps: as §1

The next assay deals with ELF4 (Homo sapiens, UniProt Q99607 1-663). Conditions: protein: recombinant; tags: N-terminal GST; dsDNA, one strand shown. Put shortly: as §1
ELF4, sequence (Q99607 whole entry): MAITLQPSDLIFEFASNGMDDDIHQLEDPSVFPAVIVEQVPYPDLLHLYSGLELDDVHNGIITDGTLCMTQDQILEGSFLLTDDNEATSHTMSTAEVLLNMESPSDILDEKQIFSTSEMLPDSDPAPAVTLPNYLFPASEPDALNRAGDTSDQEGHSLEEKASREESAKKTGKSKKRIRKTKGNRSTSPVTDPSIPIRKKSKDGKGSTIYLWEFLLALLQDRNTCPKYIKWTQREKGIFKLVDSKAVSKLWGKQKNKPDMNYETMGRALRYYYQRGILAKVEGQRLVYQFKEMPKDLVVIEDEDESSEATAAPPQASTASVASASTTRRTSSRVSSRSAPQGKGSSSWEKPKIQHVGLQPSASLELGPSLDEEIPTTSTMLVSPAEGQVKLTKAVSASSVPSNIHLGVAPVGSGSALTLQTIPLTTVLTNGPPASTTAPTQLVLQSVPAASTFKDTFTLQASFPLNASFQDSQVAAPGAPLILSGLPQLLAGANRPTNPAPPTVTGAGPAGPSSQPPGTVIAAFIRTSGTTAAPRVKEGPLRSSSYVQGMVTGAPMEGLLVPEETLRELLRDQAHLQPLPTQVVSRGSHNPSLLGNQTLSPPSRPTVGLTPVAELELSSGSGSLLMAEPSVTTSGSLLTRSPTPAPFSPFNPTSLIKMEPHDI
The next assay has as its target T3, ELK4 (Homo sapiens, UniProt P28324-2 1-405).
T3 sequence: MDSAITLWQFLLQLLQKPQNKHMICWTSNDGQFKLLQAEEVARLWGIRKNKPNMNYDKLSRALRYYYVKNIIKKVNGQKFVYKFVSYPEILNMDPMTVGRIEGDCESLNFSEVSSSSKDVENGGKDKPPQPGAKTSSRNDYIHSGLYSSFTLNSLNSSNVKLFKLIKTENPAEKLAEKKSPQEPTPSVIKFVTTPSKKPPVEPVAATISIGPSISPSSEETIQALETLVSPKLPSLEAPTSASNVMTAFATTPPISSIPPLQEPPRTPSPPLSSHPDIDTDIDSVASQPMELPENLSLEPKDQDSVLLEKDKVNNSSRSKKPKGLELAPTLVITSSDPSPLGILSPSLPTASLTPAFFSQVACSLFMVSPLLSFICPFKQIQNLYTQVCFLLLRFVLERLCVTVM
Conditions: protein: recombinant; tags: N-terminal GST; dsDNA, one strand shown. An outline of the steps:
as §1

The target in the next assay is T4, ETV2 (Homo sapiens, UniProt O00321 1-342).
T4 sequence: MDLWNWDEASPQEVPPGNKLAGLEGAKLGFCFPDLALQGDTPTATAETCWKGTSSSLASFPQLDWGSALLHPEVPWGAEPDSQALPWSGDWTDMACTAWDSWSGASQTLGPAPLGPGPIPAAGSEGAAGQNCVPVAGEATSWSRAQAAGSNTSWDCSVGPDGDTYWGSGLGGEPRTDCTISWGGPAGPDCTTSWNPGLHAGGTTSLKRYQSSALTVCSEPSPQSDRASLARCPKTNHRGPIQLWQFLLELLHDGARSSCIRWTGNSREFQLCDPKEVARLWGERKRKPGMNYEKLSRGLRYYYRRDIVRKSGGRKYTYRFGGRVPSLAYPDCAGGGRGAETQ
The note with it: protein: recombinant; tags: N-terminal GST; dsDNA, one strand shown. Put shortly: as §1

The target in another assay is T5, ELF3 (Homo sapiens, UniProt P78545 1-371).
T5 sequence: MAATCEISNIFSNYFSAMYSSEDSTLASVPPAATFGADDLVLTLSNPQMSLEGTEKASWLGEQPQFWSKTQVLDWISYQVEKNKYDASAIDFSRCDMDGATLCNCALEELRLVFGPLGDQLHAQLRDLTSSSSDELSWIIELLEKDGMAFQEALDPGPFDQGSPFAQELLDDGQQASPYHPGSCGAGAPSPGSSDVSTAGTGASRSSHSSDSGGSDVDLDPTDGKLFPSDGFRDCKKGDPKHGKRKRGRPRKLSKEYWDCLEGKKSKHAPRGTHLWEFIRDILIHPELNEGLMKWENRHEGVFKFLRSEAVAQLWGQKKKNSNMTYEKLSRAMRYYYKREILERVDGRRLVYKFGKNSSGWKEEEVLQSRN
Conditions: protein: recombinant; tags: N-terminal GST; dsDNA, one strand shown. Put shortly: as §1

The next assay concerns the target CRX (Homo sapiens, UniProt O43186 1-299). The note with it: protein: recombinant; tags: N-terminal GST; dsDNA, one strand shown. Put shortly:
as §1

A further assay addresses ETV1 (Homo sapiens, UniProt P50549 1-477). Conditions: protein: recombinant; tags: N-terminal GST; dsDNA, one strand shown. Put shortly:
as §1

The target in a further assay is T6, ERF (Homo sapiens, UniProt P50548 1-548).
T6 sequence: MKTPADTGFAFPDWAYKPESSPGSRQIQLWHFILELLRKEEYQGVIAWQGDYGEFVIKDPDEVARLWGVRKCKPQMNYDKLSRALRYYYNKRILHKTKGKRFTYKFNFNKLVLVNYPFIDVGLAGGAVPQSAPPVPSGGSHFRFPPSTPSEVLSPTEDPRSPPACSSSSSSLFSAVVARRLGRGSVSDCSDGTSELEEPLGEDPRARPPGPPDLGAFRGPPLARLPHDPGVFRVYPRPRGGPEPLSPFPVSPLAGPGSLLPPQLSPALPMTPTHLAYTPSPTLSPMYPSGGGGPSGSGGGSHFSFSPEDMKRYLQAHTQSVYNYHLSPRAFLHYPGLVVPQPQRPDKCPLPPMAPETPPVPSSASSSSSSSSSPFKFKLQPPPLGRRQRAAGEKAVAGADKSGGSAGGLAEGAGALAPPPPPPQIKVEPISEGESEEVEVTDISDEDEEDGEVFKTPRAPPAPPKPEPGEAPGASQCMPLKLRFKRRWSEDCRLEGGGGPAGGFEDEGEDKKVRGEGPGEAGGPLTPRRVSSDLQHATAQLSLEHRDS
The note with it: protein: recombinant; tags: N-terminal GST; dsDNA, one strand shown. An outline of the steps: as §1

The target of another assay is T7, ETV3L (Homo sapiens, UniProt Q6ZN32 1-361).
T7 sequence: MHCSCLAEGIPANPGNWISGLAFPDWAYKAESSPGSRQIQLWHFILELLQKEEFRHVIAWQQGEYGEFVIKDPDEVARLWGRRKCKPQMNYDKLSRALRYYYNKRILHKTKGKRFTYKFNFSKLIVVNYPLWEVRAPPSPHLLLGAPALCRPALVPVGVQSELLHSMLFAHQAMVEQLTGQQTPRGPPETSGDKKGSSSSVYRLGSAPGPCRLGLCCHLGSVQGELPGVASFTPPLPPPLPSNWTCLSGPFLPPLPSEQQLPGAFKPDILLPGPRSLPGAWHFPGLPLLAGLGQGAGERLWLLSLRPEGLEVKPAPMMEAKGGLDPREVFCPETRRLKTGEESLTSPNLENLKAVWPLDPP
Conditions: protein: recombinant; tags: N-terminal GST; dsDNA, one strand shown. An outline of the steps:
as §1

The next assay concerns the target T8, ETS2 (Homo sapiens, UniProt P15036 1-469).
T8 sequence: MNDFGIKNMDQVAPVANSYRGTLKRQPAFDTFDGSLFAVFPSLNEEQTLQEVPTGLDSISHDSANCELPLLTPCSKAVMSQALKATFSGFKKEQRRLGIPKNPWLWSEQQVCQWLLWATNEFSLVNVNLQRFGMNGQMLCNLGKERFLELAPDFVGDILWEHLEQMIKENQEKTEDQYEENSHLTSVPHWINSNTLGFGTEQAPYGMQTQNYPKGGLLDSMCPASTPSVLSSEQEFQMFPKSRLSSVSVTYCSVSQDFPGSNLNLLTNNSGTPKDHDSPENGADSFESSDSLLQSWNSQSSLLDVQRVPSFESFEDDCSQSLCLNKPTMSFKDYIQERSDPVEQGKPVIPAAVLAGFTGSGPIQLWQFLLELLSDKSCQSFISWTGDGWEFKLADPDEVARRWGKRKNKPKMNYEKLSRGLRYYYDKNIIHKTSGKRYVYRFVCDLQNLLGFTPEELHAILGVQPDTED
The note with it: protein: recombinant; tags: N-terminal GST; dsDNA, one strand shown. An outline of the steps:
as §1

The target of another assay is T9, SPDEF (Homo sapiens, UniProt O95238 1-335).
T9 sequence: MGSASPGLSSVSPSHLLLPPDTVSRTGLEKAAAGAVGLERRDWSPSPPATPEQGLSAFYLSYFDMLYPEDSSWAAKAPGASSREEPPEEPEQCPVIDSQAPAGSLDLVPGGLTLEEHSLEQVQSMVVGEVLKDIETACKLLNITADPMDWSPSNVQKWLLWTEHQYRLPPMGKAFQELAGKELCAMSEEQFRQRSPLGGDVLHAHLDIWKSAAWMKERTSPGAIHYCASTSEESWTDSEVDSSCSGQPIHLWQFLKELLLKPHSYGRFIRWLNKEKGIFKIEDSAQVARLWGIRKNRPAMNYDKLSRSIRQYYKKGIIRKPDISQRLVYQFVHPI
The note with it: protein: recombinant; tags: N-terminal GST; dsDNA, one strand shown. Put shortly: as §1

Another assay has as its target T10, ETV7 (Homo sapiens, UniProt Q9Y603 1-341).
T10 sequence: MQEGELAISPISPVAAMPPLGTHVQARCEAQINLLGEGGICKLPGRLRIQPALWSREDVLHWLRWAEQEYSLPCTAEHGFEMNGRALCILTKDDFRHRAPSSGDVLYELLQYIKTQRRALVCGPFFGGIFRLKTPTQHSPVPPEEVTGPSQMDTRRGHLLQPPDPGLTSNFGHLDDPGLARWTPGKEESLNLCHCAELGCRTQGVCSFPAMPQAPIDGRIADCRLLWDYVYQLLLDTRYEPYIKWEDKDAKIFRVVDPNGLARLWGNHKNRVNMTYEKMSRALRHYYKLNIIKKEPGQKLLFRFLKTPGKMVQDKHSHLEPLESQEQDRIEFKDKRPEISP
Conditions: protein: recombinant; tags: N-terminal GST; dsDNA, one strand shown. Put shortly:
as §1

For another assay, the target named is T11, ELF5 (Homo sapiens, UniProt Q9UKW6-2 1-255).
T11 sequence: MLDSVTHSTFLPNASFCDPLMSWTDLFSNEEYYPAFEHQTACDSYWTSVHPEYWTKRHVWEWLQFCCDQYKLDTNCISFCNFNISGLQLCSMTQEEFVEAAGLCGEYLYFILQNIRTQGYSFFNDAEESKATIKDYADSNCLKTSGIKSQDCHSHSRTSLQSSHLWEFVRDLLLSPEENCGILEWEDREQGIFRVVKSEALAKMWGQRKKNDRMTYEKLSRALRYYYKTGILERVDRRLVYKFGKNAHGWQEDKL
The note with it: protein: recombinant; tags: N-terminal GST; dsDNA, one strand shown. An outline of the steps: as §1

Another assay deals with T12, ETV3 (Homo sapiens, UniProt P41162-2 1-143).
T12 sequence: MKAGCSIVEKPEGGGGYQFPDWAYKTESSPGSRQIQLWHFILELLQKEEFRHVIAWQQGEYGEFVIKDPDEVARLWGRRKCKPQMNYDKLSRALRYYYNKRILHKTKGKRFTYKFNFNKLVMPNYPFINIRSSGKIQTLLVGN
The note with it: protein: recombinant; tags: N-terminal GST; dsDNA, one strand shown. An outline of the steps: as §1

In another assay the target is ETV6 (Homo sapiens, UniProt P41212 1-452). The note with it: protein: recombinant; tags: N-terminal GST; dsDNA, one strand shown. An outline of the steps: as §1
ETV6, sequence (P41212 whole entry): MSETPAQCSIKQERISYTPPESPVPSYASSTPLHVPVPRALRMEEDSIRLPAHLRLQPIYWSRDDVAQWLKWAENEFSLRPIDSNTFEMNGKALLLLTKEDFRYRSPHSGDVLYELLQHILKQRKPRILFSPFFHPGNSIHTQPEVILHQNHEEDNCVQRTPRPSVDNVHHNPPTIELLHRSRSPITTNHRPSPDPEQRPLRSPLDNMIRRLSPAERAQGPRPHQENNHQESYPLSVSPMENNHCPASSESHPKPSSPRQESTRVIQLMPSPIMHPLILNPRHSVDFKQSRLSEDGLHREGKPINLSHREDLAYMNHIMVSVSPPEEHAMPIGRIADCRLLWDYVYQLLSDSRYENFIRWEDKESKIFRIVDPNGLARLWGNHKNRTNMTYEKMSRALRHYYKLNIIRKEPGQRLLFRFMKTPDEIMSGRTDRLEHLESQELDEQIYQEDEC

HSF1, sequence (Q00613 whole entry): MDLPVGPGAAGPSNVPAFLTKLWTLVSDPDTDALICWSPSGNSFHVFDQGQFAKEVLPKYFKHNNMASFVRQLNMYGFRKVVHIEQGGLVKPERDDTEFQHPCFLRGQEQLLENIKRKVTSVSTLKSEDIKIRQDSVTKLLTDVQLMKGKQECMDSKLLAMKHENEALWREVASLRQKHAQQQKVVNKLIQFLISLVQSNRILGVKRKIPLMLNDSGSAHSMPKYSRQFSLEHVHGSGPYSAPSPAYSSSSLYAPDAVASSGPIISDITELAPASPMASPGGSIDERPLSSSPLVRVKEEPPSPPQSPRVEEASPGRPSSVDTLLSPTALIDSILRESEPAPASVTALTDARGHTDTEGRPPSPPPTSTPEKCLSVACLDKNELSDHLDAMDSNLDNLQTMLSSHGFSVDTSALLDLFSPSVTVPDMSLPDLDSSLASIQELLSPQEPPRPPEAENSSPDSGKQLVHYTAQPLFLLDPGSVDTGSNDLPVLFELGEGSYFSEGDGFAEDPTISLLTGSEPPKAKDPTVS
ETV1, sequence (P50549 whole entry): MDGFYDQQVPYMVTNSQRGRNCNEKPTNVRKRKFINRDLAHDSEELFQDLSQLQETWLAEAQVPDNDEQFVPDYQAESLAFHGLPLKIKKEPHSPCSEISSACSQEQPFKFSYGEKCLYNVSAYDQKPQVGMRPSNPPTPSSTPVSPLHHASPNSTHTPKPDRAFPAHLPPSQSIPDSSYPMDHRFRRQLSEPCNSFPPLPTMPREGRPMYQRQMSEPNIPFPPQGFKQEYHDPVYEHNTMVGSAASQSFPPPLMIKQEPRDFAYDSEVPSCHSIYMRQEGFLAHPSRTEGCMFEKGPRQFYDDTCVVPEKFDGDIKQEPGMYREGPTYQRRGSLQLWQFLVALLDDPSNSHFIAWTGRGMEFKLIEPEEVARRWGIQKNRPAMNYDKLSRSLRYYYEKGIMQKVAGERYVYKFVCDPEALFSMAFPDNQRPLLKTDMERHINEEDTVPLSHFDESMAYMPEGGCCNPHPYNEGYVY
ETV5, sequence (P41161 whole entry): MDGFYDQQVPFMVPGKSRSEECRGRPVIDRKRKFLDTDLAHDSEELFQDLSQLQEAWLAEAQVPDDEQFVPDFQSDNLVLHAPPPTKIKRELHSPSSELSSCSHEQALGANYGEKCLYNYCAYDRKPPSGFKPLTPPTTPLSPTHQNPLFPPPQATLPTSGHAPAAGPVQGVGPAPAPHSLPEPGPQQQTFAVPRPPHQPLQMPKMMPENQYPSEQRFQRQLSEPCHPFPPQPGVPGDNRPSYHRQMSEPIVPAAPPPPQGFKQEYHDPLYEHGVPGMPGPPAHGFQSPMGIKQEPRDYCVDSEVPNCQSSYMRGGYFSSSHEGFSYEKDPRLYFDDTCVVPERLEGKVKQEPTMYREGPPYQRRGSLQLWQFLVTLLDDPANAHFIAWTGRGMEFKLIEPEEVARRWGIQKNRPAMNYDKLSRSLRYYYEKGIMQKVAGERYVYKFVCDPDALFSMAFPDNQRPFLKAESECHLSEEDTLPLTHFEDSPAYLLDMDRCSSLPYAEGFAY
CRX, sequence (O43186 whole entry): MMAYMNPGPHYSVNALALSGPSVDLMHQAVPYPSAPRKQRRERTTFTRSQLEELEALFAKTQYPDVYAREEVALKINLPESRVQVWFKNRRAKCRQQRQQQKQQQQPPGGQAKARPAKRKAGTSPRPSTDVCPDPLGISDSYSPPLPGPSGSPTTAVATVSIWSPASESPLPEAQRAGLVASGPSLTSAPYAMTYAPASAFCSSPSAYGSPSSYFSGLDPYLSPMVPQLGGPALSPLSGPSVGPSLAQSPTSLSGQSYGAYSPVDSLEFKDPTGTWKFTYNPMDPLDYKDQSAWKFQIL

Turning to AAATCA, the binding signal in the assay with FEV was 1.2 fold enrichment (6-mer frequency, TF over GST control); in the assay with ETV5, 1.26 fold enrichment (6-mer frequency, TF over GST control); with HSF1, 1.17 fold enrichment (6-mer frequency, TF over GST control); with SPIC, 1.18 fold enrichment (6-mer frequency, TF over GST control); with ELF4, 1.24 fold enrichment (6-mer frequency, TF over GST control); with ELK4 it was 1.23 fold enrichment (6-mer frequency, TF over GST control). For the same sequence, the binding signal is 1.39 fold enrichment (6-mer frequency, TF over GST control) in the assay with ETV2; 1.27 fold enrichment (6-mer frequency, TF over GST control) with ELF3; 1.33 fold enrichment (6-mer frequency, TF over GST control) in the assay with CRX; 1.18 fold enrichment (6-mer frequency, TF over GST control) with ETV1; 1.23 fold enrichment (6-mer frequency, TF over GST control) with ERF; 1.27 fold enrichment (6-mer frequency, TF over GST control) with ETV3L. Further, the binding signal with ETS2 was 1.22 fold enrichment (6-mer frequency, TF over GST control); with SPDEF it was 1.12 fold enrichment (6-mer frequency, TF over GST control); in the assay with ETV7 it was 1.16 fold enrichment (6-mer frequency, TF over GST control); with ELF5, 1.22 fold enrichment (6-mer frequency, TF over GST control); with ETV3, 1.17 fold enrichment (6-mer frequency, TF over GST control); with ETV6 it was 1.21 fold enrichment (6-mer frequency, TF over GST control).
